Results as given in the supplement of paper PMC3545927.
This is one part of the list. How many sequences the whole screen found active is unknown.

Target: furin, P09958
Experiment: furin cleavage Z-score vs untreated control; higher = more cleavage, active = 3.5 or more, inactive = 1 or less, 8 variable residues between constant flanks
In short: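 Purified furin cleaved 8-mer peptides that were fused to a cDNA oligonucleotide and held on magnetic beads by their N-terminus. Each 0.01 ml reaction used a 1:10 enzyme:substrate ratio in 50 mM HEPES pH 7.5 with CaCl2 and NaCl and ran 7.5, 15 or 30 min. Released DNA was adapter-tagged by PCR and sequenced, and read counts gave abundance. The cleavage Z-score came from log counts against furin-free reactions, lowess-adjusted and scaled by median absolute deviation.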

Sequence of furin, P09958 (P09958 whole entry): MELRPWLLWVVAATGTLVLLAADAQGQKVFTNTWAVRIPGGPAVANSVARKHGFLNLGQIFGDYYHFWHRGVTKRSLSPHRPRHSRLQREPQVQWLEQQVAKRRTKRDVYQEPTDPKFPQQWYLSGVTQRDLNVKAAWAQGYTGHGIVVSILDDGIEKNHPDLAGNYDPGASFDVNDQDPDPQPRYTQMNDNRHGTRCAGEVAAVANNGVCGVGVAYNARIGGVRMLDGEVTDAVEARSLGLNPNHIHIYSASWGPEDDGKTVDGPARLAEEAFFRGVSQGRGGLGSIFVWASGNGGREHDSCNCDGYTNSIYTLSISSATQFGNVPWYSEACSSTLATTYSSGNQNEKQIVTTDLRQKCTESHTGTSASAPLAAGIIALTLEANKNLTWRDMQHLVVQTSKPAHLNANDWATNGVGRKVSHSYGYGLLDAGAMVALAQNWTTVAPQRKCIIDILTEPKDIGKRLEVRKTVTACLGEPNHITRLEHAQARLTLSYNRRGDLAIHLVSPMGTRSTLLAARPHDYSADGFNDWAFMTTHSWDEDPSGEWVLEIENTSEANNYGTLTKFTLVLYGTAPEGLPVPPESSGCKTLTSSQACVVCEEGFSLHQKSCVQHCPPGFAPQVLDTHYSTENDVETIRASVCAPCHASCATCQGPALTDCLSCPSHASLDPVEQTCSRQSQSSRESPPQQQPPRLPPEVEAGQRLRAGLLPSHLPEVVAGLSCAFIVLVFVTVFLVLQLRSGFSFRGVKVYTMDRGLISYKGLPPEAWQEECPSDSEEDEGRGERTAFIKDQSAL

Row | Sequence | furin cleavage Z-score (7.5 min) | furin cleavage Z-score (15 min) | furin cleavage Z-score (30 min)
1 | CARSKRGWVWAGNASASA [FS-2605] | 0.844 (inactive) | 3.21 | 4 (active)
2 | CARVESENKVAGNASASA [HC1282] | 0.35 (inactive) | -0.0116 (inactive) | 1.18
3 | CARPKRGWVWAGNASASA [FS-2164] | -0.398 (inactive) | -0.529 (inactive) | 2.44
4 | CARVKRIFYQAGNASASA [FS-2530] | 1.69 | -1.51 (inactive) | 0.645 (inactive)
5 | CARVKRGWVWAGNASASA [FS-2101] | 2.07 | 4.37 (active) | 8.77 (active)
6 | CARSKRSWMWAGNASASA [FS-2459] | 0.863 (inactive) | 2.1 | 6.05 (active)
7 | CARVKRGSKVAGNASASA [FS-2100] | 2.43 | 3.33 | 4.45 (active)
8 | CAAKSVCGPVAGNASASA [HC410] | -0.0296 (inactive) | 1.97 | -1.19 (inactive)
9 | CAVYNHLTPLAGNASASA [HC635] | -0.863 (inactive) | 0.0646 (inactive) | -0.69 (inactive)
10 | CAEEPCHRPSAGNASASA [HC2332] | 0.704 (inactive) | 0.583 (inactive) | -1.24 (inactive)
11 | CARVARLLSAAGNASASA [FS-3114] | -1.2 (inactive) | 0.294 (inactive) | -1.59 (inactive)
12 | CARVARSRELAGNASASA [FS-1842] | 4.74 (active) | 5.44 (active) | 7.45 (active)
13 | CAKLKRSHELAGNASASA [FS-2868] | 0.465 (inactive) | 2.2 | 1.3
14 | CAFLKRSGRDAGNASASA [FS-1324] | 4.93 (active) | 3.96 (active) | 4.12 (active)
15 | CARVARSGRDAGNASASA [FS-3115] | 2.88 | 2.99 | 4.3 (active)
16 | CARVWRDSFLAGNASASA [FS-2407] | -0.29 (inactive) | 1.62 | 0.504 (inactive)
17 | CATPAETTVRAGNASASA [HC926] | -0.713 (inactive) | 1.4 | -0.157 (inactive)
18 | CAGALVAFKIAGNASASA [HC1091] | -1.03 (inactive) | -0.999 (inactive) | -1.45 (inactive)
19 | CAMGSSYGFQAGNASASA [HC1464] | 0.332 (inactive) | -0.28 (inactive) | -0.392 (inactive)
20 | CAEHVRKLRSAGNASASA [FS-990] | 9.51 (active) | 9.45 (active) | 7.69 (active)
21 | CASYFRKKRSAGNASASA [FS-1288] | 10.9 (active) | 10.4 (active) | 8.85 (active)
22 | CAEHFRKKRSAGNASASA [FS-1450] | 13.1 (active) | 12 (active) | 10.4 (active)

Row | Sequence | furin cleavage Z-score (7.5 min) | furin cleavage Z-score (15 min) | furin cleavage Z-score (30 min)
23 | CAVVCCSMSDAGNASASA [HC2091] | -0.81 (inactive) | 0.345 (inactive) | -0.759 (inactive)
24 | CALCECYDAGAGNASASA [HC919] | -0.871 (inactive) | 0.625 (inactive) | -1.3 (inactive)
25 | CAGHVKNGTMAGNASASA [HC1179] | 0.572 (inactive) | 0.821 (inactive) | 0.846 (inactive)
26 | CARGARGVRVAGNASASA [FS-2929] | -0.658 (inactive) | -0.415 (inactive) | -0.385 (inactive)
27 | CARFSKSADEAGNASASA [FS-2927] | -0.221 (inactive) | -0.408 (inactive) | -0.912 (inactive)
28 | CARIRRDVRVAGNASASA [FS-1899] | 8.22 (active) | 10.4 (active) | 7.12 (active)
29 | CARIKKDKKEAGNASASA [FS-2951] | -1.75 (inactive) | -0.739 (inactive) | -0.88 (inactive)
30 | CARIRRDANEAGNASASA [FS-3189] | 13.3 (active) | 13.5 (active) | 9.85 (active)
31 | CARIRRGTDEAGNASASA [FS-1956] | 12.4 (active) | 12.2 (active) | 8.37 (active)
32 | CAVALSTTGEAGNASASA [HC843] | -1.85 (inactive) | -1.96 (inactive) | -0.758 (inactive)
33 | CAEVPCHRPGAGNASASA [HC2416] | -0.244 (inactive) | -0.922 (inactive) | 0.598 (inactive)
34 | CATKVCGAPPAGNASASA [HC441] | 0.138 (inactive) | 0.123 (inactive) | -0.197 (inactive)
35 | CARPRRSAHRAGNASASA [FS-1863] | 8.93 (active) | 9.74 (active) | 8.89 (active)
36 | CARPRRGSLRAGNASASA [FS-2502] | -1.01 (inactive) | -0.431 (inactive) | 1.07
37 | CARPRRGSHPAGNASASA [FS-2359] | 0.189 (inactive) | 1.65 | 2.41
38 | CARPRRSAGKAGNASASA [FS-2059] | 6.62 (active) | 6.92 (active) | 6.48 (active)
39 | CARPRRSAPKAGNASASA [FS-3200] | 8.12 (active) | 8.75 (active) | 6.05 (active)
40 | CARPRRRLGPAGNASASA [FS-2503] | 0.585 (inactive) | 1.48 | 1.2
41 | CARPRRFFPGAGNASASA [FS-1964] | -0.922 (inactive) | -0.718 (inactive) | -0.224 (inactive)
42 | CAYVVTSTWVAGNASASA [HC2149] | 0.323 (inactive) | -0.464 (inactive) | -0.44 (inactive)
43 | CANGVCWTVYAGNASASA [HC698] | -1.07 (inactive) | 2.25 | -1.18 (inactive)
